The record followed here is PubChem BioAssay (Tox21).

Several values for one entry are separate records, joined by “and”; a condition that tells them apart may be missing. Identical values can stand only once. Inconclusive results are not listed. More than one record can exist for a structure, and the calls need not agree. Activity calls are given as the source filed them. Unless noted, the call rests on the fitted dose curve; in most records, active means well fitted curve in the direction sought with a large enough effect in the repeat runs; inconclusive means weak or mixed curves; inactive means no such curve, though single readings can be large; an effect the other way counts as inactive or inconclusive.

The target of experiment [1] is Luciferin 4-monooxygenase (Photinus pyralis) (UniProt P08659). Briefly: qHTS assay to identify small molecule inhibitors of firefly luciferase (AID 1224835). Further: nearly all actives have a fitted effect of over 25% in size. In outline: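 Biochemical qHTS: compounds run as interplate titrations against purified firefly enzyme, with D-luciferin and ATP each at its KM concentration. Light output recorded by CCD imaging.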
On the technique in general: qHTS replaces the single test concentration by a dilution series.

The nature of experiment [2]: qHTS assay to identify small molecule agonists of the constitutive androstane receptor (CAR) signaling pathway - cell viability counter screen (AID 1224836). Further: nearly all actives have a fitted effect of over 45% in size. An outline of the steps:
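Double-stable HepG2 hepatoma cells (hCAR plus CYP2B6-2.2kb) are treated for 23 h at 37 C with test compounds in 15-point concentration series. PK11195 at 0.75 uM final is co-added. Cell viability is quantified by CellTiter-Fluor.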

Experiment [3] is described as follows: qHTS assay to identify small molecule antagonists of the constitutive androstane receptor (CAR) signaling pathway - cell viability counter screen (AID 1224837). Further: nearly all actives have a fitted effect of over 45% in size. In outline:
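In quantitative HTS format, compounds at 15 concentrations were applied to HepG2 cells double-transfected with hCAR and CYP2B6-2.2kb under 50 nM CITCO stimulation; live-cell protease activity was read after 23 hr via CellTiter-Fluor.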

Experiment [4] concerns the target Nuclear receptor subfamily 1 group I member 3 (Homo sapiens) (UniProt Q14994). Briefly: qHTS assay to identify small molecule antagonists of the constitutive androstane receptor (CAR) signaling pathway (AID 1224838). Further: nearly all actives have a fitted effect of over 40% in size. Further: potency means the concentration at half of the fitted maximal effect. In outline: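 CITCO-stimulated (50 nM final) HepG2 cells stably transfected with hCAR and CYP2B6-2.2kb luciferase were exposed to compounds at 15 concentrations for 24 h at 37 C/5% CO2. A luciferase reagent was added and luminescence recorded after 30 min.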

For experiment [5] the target is unchanged. The experiment can be described thus: qHTS assay to identify small molecule agonists of the constitutive androstane receptor (CAR) signaling pathway (AID 1224839). Further: nearly all actives have a fitted effect of over 15% in size. Further: potency means the concentration at half of the fitted maximal effect.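 On activation: HepG2 cells stably carrying human CAR and a CYP2B6 luciferase reporter.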 In outline:
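Readout: firefly luciferase luminescence via ONE-Glo. System: HepG2 double-stable for hCAR and CYP2B6-2.2kb. Conditions: 15-point compound titration, PK11195 at 0.75 uM final, 24 h incubation.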

The target of experiment [6] is Thyrotropin receptor (Homo sapiens) (UniProt P16473). Briefly: qHTS assay to identify small molecule agonists of the thyroid stimulating hormone receptor (TSHR) signaling pathway (AID 1224843; calls by dose curve; further: nearly all actives have a fitted effect of over 45% in size; further: potency means the concentration at half of the fitted maximal effect). An outline of the steps:
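Agonist-mode screen: TSHR HEK293 cells received test chemicals for half an hour at room temperature, then HTRF cAMP detection reagents for one hour prior to fluorescence measurement. Each chemical ran as a 15-concentration series, triplicated.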

Experiment [7] in a line: qHTS assay to identify small molecule agonists of the hypoxia (HIF-1) signaling pathway - cell viability counter screen (AID 1224844; calls by dose curve; further: nearly all actives have a fitted effect of over 50% in size). In outline:
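Same wells as the HIF-1 reporter screen; ME-180 cells carrying HRE-bla, 17 hr treatment at 37C; CellTiter-Glo luminescence read after 30 min at room temperature.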

Experiment [8] in a line: qHTS assay to identify small molecule agonists of the hypoxia (HIF-1) signaling pathway (AID 1224846; active means well fitted activation curve with a large enough effect in the signal ratio in the repeat runs, not every such curve was filed as active; the % refers to the signal ratio). In outline: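 In ME-180 cells bearing an HRE-bla construct, 17 h treatment with DMSO-dissolved compounds at 37C was followed by CCF4-AM loading to quantify reporter induction.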
Experiment [9] in a line: qHTS assay to identify small molecule agonists of H2AX - cell viability counter screen (AID 1224847; calls by dose curve; further: nearly all actives have a fitted effect of over 30% in size; further: potency means the concentration at half of the fitted maximal effect). An outline of the steps: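 For this counter screen, overnight-attached CHO-K1 cells received test compounds (15 concentrations, 0.76% DMSO final); 3 hr later at 37C, CellTiter-Glo reagent was added and luminescence recorded after 30 min at room temperature.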
The nature of experiment [10]: A CellTox Green Cytotoxicity Assay to monitor cytotoxicity in HEK293 cells - 0 hour (AID 1224869). Further: nearly all actives have a fitted effect of over 50% in size. In outline:
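Homogeneous no-lysis format: HEK293 cell suspension mixed with CellTox Green reagent, seeded, incubated 5 h at 37 C/5% CO2, then dosed by pintool with compound in DMSO.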

Experiment [11] is described as follows: qHTS RealTime-Glo MT Cell Viability Assay in HepG2 cells - 40 hour (AID 1224870). Further: nearly all actives have a fitted effect of over 50% in size. In outline: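 HepG2 cells (600/well) mixed with RealTime-Glo MT reagent, settled 5 h at 37 C/5% CO2 before compound addition. Nonlytic NanoLuc luminescence from viable-cell prosubstrate reduction read repeatedly during 40 h treatment at 37 C.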
The nature of experiment [12]: qHTS assay to identify small molecule antagonists of the estrogen related receptor (ERR) signaling pathway from Tox21 library - cell viability counter screen (AID 1224834). Further: nearly all actives have a fitted effect of over 30% in size. Further: potency means the concentration at half of the fitted maximal effect. An outline of the steps:
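In this quantitative HTS format, ERR cells receive compounds in DMSO and are incubated for 17.5 h at 37 C. Live-cell protease activity is then detected with CellTiter-Fluor.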

A short description of experiment [13]: qHTS assay to identify small molecule antagonists of the estrogen related receptor signaling pathway with the pleiotropic PPARgamma coactivator (PGC) from Tox21 10K library (AID 1224841; call rule not given here; further: actives are mostly falling curves and most rising ones were filed inactive; nearly all actives have a fitted effect of over 50% in size; further: potency means the concentration at half of the fitted maximal effect). An outline of the steps: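 In the PGC/ERR line, DMSO solutions of test chemicals are pin-delivered to 2,000 cells/well six hours after dispensing. Following eighteen hours' incubation, One-Glo reagent is added and luminescence recorded.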

Experiment [14] is described as follows: qHTS assay to identify small molecule agonists of H2AX (AID 1224845; active means well fitted activation curve with a large enough effect in the signal ratio in the repeat runs, not every such curve was filed as active; the % refers to the signal ratio). In outline:
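Wild-type CHO-K1 cells, plated overnight, exposed 3hr at 37C to 15 concentrations (0.76% DMSO final). Lysed, then HTRF anti-pH2AX (S139) cryptate and anti-H2AX-d2 antibodies, 24 hr room temperature; 665/620 nm emission read.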

A short description of experiment [15]: qHTS assay to identify small molecule antagonists of the estrogen related receptor (ERR) signaling pathway from Tox21 library (AID 1224848). Further: nearly all actives have a fitted effect of over 50% in size. Further: potency means the concentration at half of the fitted maximal effect. An outline of the steps: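 Quantitative high-throughput format: ERR reporter cells (2,000/well) pre-incubated 6 h, treated 18 h at 37 C with compounds in DMSO alongside positive and negative controls, then read by ONE-Glo luminescence.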

A short description of experiment [16]: qHTS assay to identify small molecule agonists of the estrogen related receptor (ERR) signaling pathway from Tox21 library (AID 1224849; calls by dose curve; further: nearly all actives have a fitted effect of over 15% in size). The following applies: ERR reporter cell line, ONE-Glo luciferase, 18 h; at 92.4 µM (top of the series) unless noted. In outline: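 Reporter cells (ERR, NTP source) treated with Tox21 10K compounds 18 h, 37 C. Readout: ONE-Glo luminescence, 30 min RT.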

Experiment [17] in a line: qHTS RealTime-Glo MT Cell Viability Assay in HEK293 cells - 32 hour (AID 1224868). Further: nearly all actives have a fitted effect of over 50% in size. Further: potency means the concentration at half of the fitted maximal effect. An outline of the steps: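 HEK293 cells were seeded at 600 cells/well together with NanoLuc luciferase and cell-permeant prosubstrate, preincubated 5 h at 37 C/5% CO2, then given compound in DMSO by pintool. Luminescence from viable-cell prosubstrate reduction was read repeatedly over 40 h.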

A short description of experiment [18]: qHTS assay to identify small molecule antagonists of the estrogen related receptor signaling pathway with the pleiotropic PPARgamma coactivator (PGC) from Tox21 10K library - cell viability counter screen (AID 1224840; active means well fitted cell-killing curve with a large enough effect in the repeat runs, not every such curve was filed as active; further: nearly all actives have a fitted effect of over 40% in size). In outline: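 Viability counter screen, PGC/ERR cells: 17.5 h compound exposure at 37 C, CellTiter-Fluor fluorescence endpoint.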
A short description of experiment [19]: qHTS RealTime-Glo MT Cell Viability Assay in HepG2 cells - 24 hour (AID 1224867). Further: nearly all actives have a fitted effect of over 50% in size. In outline:
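HepG2 cells were seeded at 600 cells/well together with NanoLuc luciferase and a cell-permeant prosubstrate, preincubated 5 h at 37 C/5% CO2, then pin-dosed with compounds in DMSO. Nonlytic luminescence from viable cells was read at each time point.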

Experiment [20] can be described thus: qHTS assay to identify small molecule agonists of the estrogen related receptor signaling pathway with the pleiotropic PPARgamma coactivator (PGC) from Tox21 10K library (AID 1224842). Further: nearly all actives have a fitted effect of over 15% in size. An outline of the steps:
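PGC/ERR reporter cell line, 2,000 cells per well, incubated 6 h at 37 C before 23 nL compound in DMSO was added. After 18 h at 37 C, One-Glo luminescence read following 30 min at room temperature.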
On the % scale 0 is the no-effect control and ±100 the full control effect.

Sequence of Luciferin 4-monooxygenase (Photinus pyralis) (P08659 whole entry, looked up): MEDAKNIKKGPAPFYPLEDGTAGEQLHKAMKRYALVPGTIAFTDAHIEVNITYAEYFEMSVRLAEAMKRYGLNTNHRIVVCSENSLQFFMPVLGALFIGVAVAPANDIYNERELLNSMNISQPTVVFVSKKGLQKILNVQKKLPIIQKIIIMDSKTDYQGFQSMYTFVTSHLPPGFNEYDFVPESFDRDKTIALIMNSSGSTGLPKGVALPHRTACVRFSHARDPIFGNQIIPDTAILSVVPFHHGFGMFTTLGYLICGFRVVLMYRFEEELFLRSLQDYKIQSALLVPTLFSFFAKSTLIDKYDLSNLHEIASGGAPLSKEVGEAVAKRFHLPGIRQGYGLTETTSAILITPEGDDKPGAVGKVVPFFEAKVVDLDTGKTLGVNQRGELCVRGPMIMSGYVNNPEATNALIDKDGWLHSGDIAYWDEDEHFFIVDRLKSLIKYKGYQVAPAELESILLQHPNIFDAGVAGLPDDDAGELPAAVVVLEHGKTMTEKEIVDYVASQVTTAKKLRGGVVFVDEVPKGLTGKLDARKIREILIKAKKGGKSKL
Sequence of Thyrotropin receptor (Homo sapiens) (P16473 whole entry, looked up): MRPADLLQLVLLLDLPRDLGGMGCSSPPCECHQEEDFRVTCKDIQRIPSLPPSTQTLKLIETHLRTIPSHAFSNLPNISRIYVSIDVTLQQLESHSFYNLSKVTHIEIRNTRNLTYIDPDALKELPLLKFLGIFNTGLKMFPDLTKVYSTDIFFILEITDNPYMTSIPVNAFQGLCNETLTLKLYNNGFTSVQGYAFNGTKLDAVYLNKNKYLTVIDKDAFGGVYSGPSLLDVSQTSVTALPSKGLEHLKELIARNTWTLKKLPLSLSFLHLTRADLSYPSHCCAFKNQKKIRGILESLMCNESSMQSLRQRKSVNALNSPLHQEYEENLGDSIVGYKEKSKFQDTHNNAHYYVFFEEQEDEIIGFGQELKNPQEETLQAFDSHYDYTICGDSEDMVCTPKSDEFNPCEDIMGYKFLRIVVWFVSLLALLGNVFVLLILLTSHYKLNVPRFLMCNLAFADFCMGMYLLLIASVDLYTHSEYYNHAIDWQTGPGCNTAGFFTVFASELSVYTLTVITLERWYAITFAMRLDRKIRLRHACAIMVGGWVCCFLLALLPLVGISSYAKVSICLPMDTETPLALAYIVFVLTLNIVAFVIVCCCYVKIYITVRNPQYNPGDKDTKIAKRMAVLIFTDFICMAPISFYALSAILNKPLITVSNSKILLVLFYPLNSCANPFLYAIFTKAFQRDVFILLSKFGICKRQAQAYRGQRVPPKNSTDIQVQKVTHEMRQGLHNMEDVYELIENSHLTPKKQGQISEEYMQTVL
Sequence of Nuclear receptor subfamily 1 group I member 3 (Homo sapiens) (Q14994 whole entry, looked up): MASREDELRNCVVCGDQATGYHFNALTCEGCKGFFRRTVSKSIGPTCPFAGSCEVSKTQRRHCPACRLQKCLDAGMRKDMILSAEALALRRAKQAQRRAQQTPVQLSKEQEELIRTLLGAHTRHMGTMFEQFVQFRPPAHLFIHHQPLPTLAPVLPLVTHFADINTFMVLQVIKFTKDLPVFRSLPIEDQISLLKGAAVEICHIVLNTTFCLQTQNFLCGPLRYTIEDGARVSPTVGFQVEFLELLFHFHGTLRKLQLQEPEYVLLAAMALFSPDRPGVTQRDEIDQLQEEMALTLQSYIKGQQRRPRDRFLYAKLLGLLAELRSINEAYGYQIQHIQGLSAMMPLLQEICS

`CCN(CC)c1c([N+](=O)[O-])cc(C(F)(F)F)c(N)c1[N+](=O)[O-]`: the Potency entry in experiment [1], in experiment [2], in experiment [3], in [4], in experiment [7] and in experiment [10] was “inactive” each time. In addition, in experiment [11], the Potency entry was “inactive”. For the same compound, the Potency in experiment [5] was 48.6 µM (active); in experiment [6], 13.7 µM (active); in experiment [9] it was 113 µM (active). For the same compound, in experiment [8], the compound was called inactive.
On to `CC(C)CC(C)(c1ccc(O)cc1)c1ccc(O)cc1`, for which the Potency is 48.7 µM (active) in [12]; 2.44 µM (active) in [4]; 6.87 µM (active) and 2.17 µM (active) in [5]; 54.6 µM (active) in experiment [13]; 48.7 µM (active) and inactive in experiment [6]; 101 µM (active) and 89.8 µM (active) in experiment [9]. The Potency was 54.6 µM (active) and inactive in experiment [15]; 39 µM (active) in experiment [17]. Also, the Potency result in experiment [7], in experiment [14] and in experiment [10] was “inactive” each time. Besides, in [16], the activity change, positive = activation was -67.3% (inactive) and -18.5% (inactive).
For `c1ccc2c(c1)[nH]c1cnccc12`, the Potency entry in [12], in [2], in experiment [4], in experiment [5], in experiment [18] and in experiment [6] was “inactive” throughout. Further, the Potency entry in [7], in experiment [14], in experiment [19], in experiment [17], in [10] and in experiment [11] was “inactive” throughout.
Turning to `ClCCN1CCOCC1`, the Potency result in [12], in experiment [2], in [18], in experiment [13], in experiment [6] and in [7] was “inactive” in each case. Moreover, the Potency result in experiment [9], in [15], in [19], in experiment [17], in [10] and in experiment [11] was “inactive” in each case. For the same compound, the compound was classed as inactive in [8].
`Clc1ccc(C(Cl)(Cl)Cl)c(Cl)c1`: the Potency entry in [1], in experiment [2], in experiment [3], in experiment [4], in experiment [5] and in experiment [18] was “inactive” throughout. The Potency result in [20], in experiment [6], in experiment [19] and in experiment [10] was “inactive” in each case. In addition, the Potency in [13] and in [15] was 61.6 µM (active) throughout. Also, the activity change, positive = activation in experiment [16] was -45.2% (inactive).
Take `NC(=O)c1ccc(N)nc1`: the Potency result in experiment [1], in experiment [2], in experiment [3], in experiment [4], in experiment [18] and in experiment [14] was “inactive” in each case. Also, the Potency entry in experiment [9], in [19], in experiment [10] and in experiment [11] was “inactive” throughout. The compound was classed as inactive in [8].
